Source: PubChem (Broad Institute)
Rows were chosen to be rich in hits. Some 1.2% of all compounds tested hit in one or more screens of this group.
PrP UTR inh: inhibition of PrP 5' UTR reporter expression; inhibition, % (test concentration not listed); 340,000 tested, 0.35% active; AID 488862, 2010; cell-based PrP 5' UTR mRNA reporter, plate reader; in the data active means inhibition above about 52%; further: 0 = median of the neutral control wells
PfHsp40 yeast: rescue of yeast from PfHsp40 toxicity, primary screen, S. cerevisiae, ATP luminescence; S. cerevisiae expressing PfHsp40, growth rescue; growth rescue, % at 12.5 µM; 340,000 tested, 0.68% active; in the data active means growth rescue above about 28%, passing the limit was not always enough;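 further: yeast W303a lacking pdr1 and pdr3 grown in galactose medium; growth measured after three days at 30 °C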
FadD28 binding: inhibitors of FadD28 bisubstrate probe binding, primary screen, biochemical, fluorescence polarization, single point; Mycobacterium tuberculosis FadD28 fatty-acid-AMP ligase; inhibition, % at 12.5 µM; 360,000 tested, 0.22% active; AID 588549, 2011; in the data active means inhibition above about 8.5%, passing the limit was not always enough
BioA inh-1: M. tuberculosis BioA enzyme inhibitors, primary screen, biochemical, plate reader, single point, HTS | 7,8-diaminopelargonic acid synthase BioA (Mycobacterium tuberculosis) | 360,000 tested, 0.096% active | purified M. tuberculosis BioA enzyme | inhibition, % at 9.99 µM; in the data active means inhibition above about 40%
Y pestis TopoI: Yersinia pestis topoisomerase I inhibitors, primary screen, biochemical, cleavage product accumulation, plate reader, single point; DNA topoisomerase I (Yersinia pestis CO92); Y. pestis Topo-I cleavage product accumulation; activity, % at 10 µM; 360,000 tested, 0.064% active; AID 504884, 2011; in the data active means activity above about 50%, passing the limit was not always enough
TcdB GH inh: TcdB glycohydrolase inhibitors, primary screen, biochemical, single point, plate reader | Toxin B (Clostridioides difficile), P18177 | TcdB glycohydrolase enzymatic assay | inhibition, % at 9.99 µM | 350,000 tested, 0.24% active | AID 652162, 2013; in the data active means inhibition above about 10%
Target sequence (P18177 whole entry, looked up): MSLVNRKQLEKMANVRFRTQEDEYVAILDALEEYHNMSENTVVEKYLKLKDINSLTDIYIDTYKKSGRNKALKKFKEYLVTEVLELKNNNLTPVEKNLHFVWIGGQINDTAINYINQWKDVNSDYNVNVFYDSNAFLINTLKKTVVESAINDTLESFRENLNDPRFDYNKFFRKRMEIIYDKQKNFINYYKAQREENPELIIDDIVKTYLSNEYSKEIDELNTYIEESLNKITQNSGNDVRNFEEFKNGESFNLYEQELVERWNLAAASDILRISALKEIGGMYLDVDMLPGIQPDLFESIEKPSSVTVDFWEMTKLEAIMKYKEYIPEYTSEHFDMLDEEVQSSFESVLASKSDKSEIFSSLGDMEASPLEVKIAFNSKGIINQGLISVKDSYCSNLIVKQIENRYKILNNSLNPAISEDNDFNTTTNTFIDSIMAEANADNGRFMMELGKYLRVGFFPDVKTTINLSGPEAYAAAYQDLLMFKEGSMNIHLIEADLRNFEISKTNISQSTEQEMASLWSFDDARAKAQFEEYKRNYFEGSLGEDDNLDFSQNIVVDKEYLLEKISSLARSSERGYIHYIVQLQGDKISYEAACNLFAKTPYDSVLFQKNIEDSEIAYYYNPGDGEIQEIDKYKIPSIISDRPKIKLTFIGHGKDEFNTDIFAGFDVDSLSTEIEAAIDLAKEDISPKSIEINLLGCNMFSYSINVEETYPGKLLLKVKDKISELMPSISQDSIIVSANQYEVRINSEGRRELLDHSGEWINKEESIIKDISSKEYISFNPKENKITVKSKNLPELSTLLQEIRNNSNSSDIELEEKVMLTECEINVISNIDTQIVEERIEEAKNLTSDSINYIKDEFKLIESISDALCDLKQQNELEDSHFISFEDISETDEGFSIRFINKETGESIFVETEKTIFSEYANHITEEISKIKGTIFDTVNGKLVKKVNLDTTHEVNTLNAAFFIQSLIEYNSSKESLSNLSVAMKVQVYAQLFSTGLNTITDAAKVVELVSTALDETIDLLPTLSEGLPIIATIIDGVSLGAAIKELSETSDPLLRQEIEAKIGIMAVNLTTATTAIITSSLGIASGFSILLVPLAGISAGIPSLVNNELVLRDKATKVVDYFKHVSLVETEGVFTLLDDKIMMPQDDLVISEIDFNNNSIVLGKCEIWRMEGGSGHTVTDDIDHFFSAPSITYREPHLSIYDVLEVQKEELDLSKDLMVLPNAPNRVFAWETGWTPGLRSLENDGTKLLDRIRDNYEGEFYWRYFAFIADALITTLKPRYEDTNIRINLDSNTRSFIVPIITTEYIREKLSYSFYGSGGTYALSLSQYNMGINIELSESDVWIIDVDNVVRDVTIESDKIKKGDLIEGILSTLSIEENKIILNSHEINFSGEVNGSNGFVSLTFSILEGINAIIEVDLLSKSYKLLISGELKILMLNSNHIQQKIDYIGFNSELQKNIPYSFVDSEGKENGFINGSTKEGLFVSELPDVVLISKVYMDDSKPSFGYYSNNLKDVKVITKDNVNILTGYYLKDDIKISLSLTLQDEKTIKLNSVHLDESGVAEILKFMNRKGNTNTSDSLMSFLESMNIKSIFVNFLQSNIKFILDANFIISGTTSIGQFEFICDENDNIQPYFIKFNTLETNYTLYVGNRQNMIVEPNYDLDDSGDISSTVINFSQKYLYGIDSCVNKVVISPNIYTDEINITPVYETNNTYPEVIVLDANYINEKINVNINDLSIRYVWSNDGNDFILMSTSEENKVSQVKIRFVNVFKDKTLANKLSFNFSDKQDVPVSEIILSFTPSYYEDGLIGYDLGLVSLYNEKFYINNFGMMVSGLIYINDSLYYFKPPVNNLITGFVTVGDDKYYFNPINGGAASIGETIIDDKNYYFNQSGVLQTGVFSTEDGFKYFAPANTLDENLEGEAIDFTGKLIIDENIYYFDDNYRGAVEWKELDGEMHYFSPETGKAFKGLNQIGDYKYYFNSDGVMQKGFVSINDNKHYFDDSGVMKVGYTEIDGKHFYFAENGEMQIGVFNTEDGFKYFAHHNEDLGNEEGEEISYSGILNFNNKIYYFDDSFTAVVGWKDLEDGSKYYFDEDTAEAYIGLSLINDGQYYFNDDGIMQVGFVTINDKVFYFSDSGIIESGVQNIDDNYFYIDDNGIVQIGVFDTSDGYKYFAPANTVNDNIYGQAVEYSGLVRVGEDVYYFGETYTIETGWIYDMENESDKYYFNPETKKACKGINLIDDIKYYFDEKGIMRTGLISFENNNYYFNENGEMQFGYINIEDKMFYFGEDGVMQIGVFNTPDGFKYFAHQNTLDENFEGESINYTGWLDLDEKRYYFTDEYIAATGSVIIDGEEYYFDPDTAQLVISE
BioA inh-2: Mtb BioA enzyme inhibitors, dose response, biochemical, plate reader, cherry-pick samples, set 03. AID 651679, 2012. shares compounds with BioA inh-1. 310 tested, under 10 active. purified BioA enzyme. max activity, %;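 further: top concentration of the dilution series was 10 µM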
HepG2 cytotox: cytotoxicity in HepG2 cells, dose response, cytotoxicity control, cell-based, plate reader, cherry-pick, two tests. shares compounds with BioA inh-1. max activity, %. 310 tested, under 10 active
3T3 cytotox 5: cytotoxicity in NIH3T3 fibroblasts, dose response, cytotoxicity control, cell-based, plate reader, cherry-pick, two tests; shares compounds with BioA inh-1; activity change, negative = cytotoxicity, % at 26 µM; 310 tested, under 10 active
The depositor's hits bear a star; i = inactive; · = no result shown; [ ] = dose if it differs, or a comment. Unless noted, how the calls were made is not given here.

SMILES	PrP UTR inh	PfHsp40 yeast	FadD28 binding	BioA inh-1	Y pestis TopoI	TcdB GH inh	BioA inh-2	HepG2 cytotox	3T3 cytotox 5
O=C(C[C@H]1C[C@H]2c3cc(NC(=O)c4cccnc4)ccc3O[C@H]2[C@H](CO)O1)NCc1ccccn1	·	·	·	40*	·	1	-2	i	-6
O=C(Nc1ccc2c(c1)[C@H]1C[C@@H](CC(=O)N3CCc4ccccc4C3)O[C@H](CO)[C@H]1O2)c1cccnc1	·	·	·	55*	·	0	-4	i	-7
CC(=O)Nc1ccc2nc(-c3cccnc3)[nH]c2c1	-14	2	1	56*	1	·	-5	7	3
CCn1nccc1C(=O)Nc1ccc(Cl)cn1	-28	2	2	1	6	·	·	·	·
C[C@@H](NC(=O)C[C@H]1C=C[C@H](NC(=O)CN2CCOCC2)[C@H](CO)O1)c1ccccc1	·	·	·	2	·	1	·	·	·
COC1(OC)N=C(N)C2(C#N)C(c3ccccc3)NC(C)=CC12C#N (stereo not given)	-13	0	-3	·	0	·	·	·	·
CCOc1ccc(CN2C(=O)c3ccccc3C2=O)cc1C(=O)Nc1nnc(SCC)s1	-11	0	-2	0	1	·	·	·	·
CN1C(=O)c2cc(NS(C)(=O)=O)ccc2OC[C@H]2O[C@H](CC(=O)NCc3ccc(-c4ccccc4)cc3)CC[C@@H]21	·	·	·	3	·	·	·	·	·
COC(=O)/C=C/C(=O)Nc1cccnc1	-22	-1	2	-1	5	·	·	·	·
CCOC(=O)C1(CCc2ccccc2)CCN(C(=O)CN2CCOC2=O)CC1	-15	1	-1	59*	-1	0	-4	23	9
CC(=O)N[C@H]1CC[C@@H](CCNC(=O)C2CCC2)O[C@H]1CO	·	·	·	6	·	-1	·	·	·
Cc1c(C(=O)OCC2CCCO2)[nH]c2c1C(=O)CC(c1ccco1)C2 (stereo not given)	-32	1	0	-1	4	·	·	·	·
CCC(=O)N1CC[C@@H]2[C@H]1c1cc(-c3cccc(F)c3)ccc1N(C)[C@H]2CO	·	·	·	42*	·	·	-5	i	-2
Cc1nc2nc(SCC(=O)NCc3ccco3)nn2c(C)c1Cc1c(F)cccc1Cl	-21	-1	-4	48*	21	·	3	22	-1
Cc1ccc(-n2c3c(cc(C(=O)NCCCN4CCOCC4)c2=O)C(=O)CC(C)(C)C3)cc1	1	0	1	1	5	1	·	·	·
CO[C@H]1CN(C)C(=O)c2ccc(NC(C)=O)cc2OC[C@@H](C)N(C(=O)c2ccc(F)cc2)C[C@H]1C	·	·	·	50*	·	0	10	i	-5
COCCN1C(=O)c2ccc(C(=O)Nc3cccnc3)cc2C1=O	-8	2	-3	59*	-6	-1	-7	-12	3
O=C(Nc1cccnc1)C1CCN(S(=O)(=O)c2ccc(Cl)cc2)CC1	-10	-1	-1	85*	-3	1	-9	-13	-2
Cc1ccc(Cc2c(C)nc3nc(SCC(=O)NCc4ccco4)nn3c2C)cc1	-25	0	-1	50*	17	·	-6	12	0
CN1C(=O)c2cc(NC(=O)NC3CCCC3)ccc2OC[C@@H]2O[C@H](CC(=O)NC3CCC3)CC[C@H]21	·	·	·	0	·	0	·	·	·
CCCC(=O)Nc1ccc2c(c1)OC[C@H](C)N(CCC(F)(F)F)C[C@@H](C)[C@@H](OC)CN(C)C2=O	·	·	·	2	·	1	·	·	·
CC(=O)N1CC[C@@H]2[C@@H](CO)N(C)c3ccc(-c4cccc(F)c4)cc3[C@@H]21	·	·	·	56*	·	7	3	i	-4
CC1(C)CC1C(=O)Nc1ccc([N+](=O)[O-])cc1Br (stereo not given)	-14	0	-1	1	10	·	·	·	·
CNC(=O)C[C@H]1CC[C@@H]2[C@H](COC[C@@H](O)CN2C(=O)Nc2cccc(OC)c2)O1	·	·	·	77*	·	0	5	i	-6
O=C(C[C@@H]1C[C@@H]2c3cc(NC(=O)c4cccnc4)ccc3O[C@@H]2[C@@H](CO)O1)NCc1cccnc1	·	·	·	41*	·	0	-7	i	-5
SMILES	PrP UTR inh	PfHsp40 yeast	FadD28 binding	BioA inh-1	Y pestis TopoI	TcdB GH inh	BioA inh-2	HepG2 cytotox	3T3 cytotox 5
O=C(Nc1ccc(-c2nc3ccccc3o2)cc1)C1CCCO1 (stereo not given)	-111	-3	-5	-1	11	·	·	·	·
CCCC[C@]12CCCC(=O)N1CCc1c2[nH]c2ccccc12	·	·	·	0	·	0	·	·	·
O=C(C[C@@H]1CC[C@@H](NS(=O)(=O)c2ccccc2)[C@@H](CO)O1)N1CCN(c2ccccc2)CC1	·	·	·	·	·	0	·	·	·
C[C@@H]1CN([C@@H](C)CO)C(=O)c2cc(C#Cc3ccncc3)cnc2O[C@H]1CN(C)Cc1ccncc1	·	·	·	1	·	·	·	·	·
Cn1nnc2cc(C(=O)N3CCC(c4ccccc4)C3)ccc21 (stereo not given)	-19	-1	-2	66*	1	·	-10	-13	-8
COc1ccc(-c2noc(CCC(=O)Nc3ccc4c(c3)OCCO4)n2)cc1	-8	10	-3	-1	3	·	·	·	·
CC(=O)c1ccc(C(=O)N2CCCC(C(=O)c3ccc(Cl)cc3)C2)s1 (stereo not given)	-14	-1	-5	49*	13	1	-6	7	-2
